# Results taken from PubChem BioAssay (Tox21).
# Records with an inconclusive call do not appear. Entries that show only a call come without a potency. Calls of active or inactive are those of the source. Unless noted, calls follow the shape of the dose curve; as a rule, active = well fitted curve in the direction sought with a large enough effect in the repeat runs; inconclusive = weak or mixed curves; inactive = no such curve, though single readings can be large; an effect the other way counts as inactive or inconclusive.
# Experiments:
# [1] = qHTS assay to identify small molecule antagonists of the estrogen receptor alpha (ER-alpha) signaling pathway using the BG1 cell line in the presence of 0.1 nM 17-beta-estradiol - cell viability counter screen (AID 1259241); also: nearly all actives have a fitted effect of over 40% in size; also: potency is read from the fitted curve at half-maximal effect
# How it was run: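 Viability in VM7Luc4E2 cells after 22 hr compound exposure under 0.1 nM 17beta-estradiol stimulation, by CellTiter-Fluor.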
# [2] = qHTS assay to identify small molecule HDAC inhibitors (AID 1259364); also: top concentration of the series differs between compounds; nearly all actives have a fitted effect of over 45% in size
# How it was run: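 Endogenous HDAC class I/II activity was measured in wild-type HCT-116 cells by HDAC-Glo luminescence after 2 h compound treatment.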
# [3] = qHTS assay to identify small molecule HDAC inhibitors - cell viability counter screen (AID 1259365); also: series mostly up to about 92 µM; nearly all actives have a fitted effect of over 50% in size
# How it was run: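 Cytotoxicity was gauged in wild-type HCT-116 cells after a brief 2hr treatment with DMSO-dissolved compounds at 37C and 5% CO2, using CellTiter-Glo luminescence developed for 30min at room temperature.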
# [4] = qHTS assay to identify small molecule agonists of the sonic hedgehog signaling (Shh) pathway - cell viability counter screen (AID 1259366); also: nearly all actives have a fitted effect of over 50% in size
# How it was run: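 Stable Gli1-Luc NIH/3T3 clone, 2,000 cells/well. Compound exposure 24hr at 37C. Read-out: CellTiter-Fluor fluorescence.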
# [5] = qHTS assay to identify small molecule antagonists of the sonic hedgehog signaling (Shh) pathway - cell viability counter screen (AID 1259367); also: nearly all actives have a fitted effect of over 55% in size; also: potency is read from the fitted curve at half-maximal effect
# How it was run: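 After a 4 hr settling period, 3T3 Gli1-Luc cells were treated with DMSO-dissolved chemicals and conditioned medium, kept 24 hr at 37C in 5% CO2, and assayed for viability by CellTiter-Fluor fluorescence following 1 hr reagent incubation.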
# [6] = qHTS assay to identify small molecule agonists of the sonic hedgehog signaling (Shh) pathway (AID 1259368; calls by dose curve; also: nearly all actives have a fitted effect of over 15% in size; also: potency is read from the fitted curve at half-maximal effect)
# How it was run: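 Luminescent signal was taken as a measure of Gli1-controlled luciferase expression in stably transfected NIH/3T3-derived cells that had been treated for 24 hr with compounds delivered in DMSO.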
# [7] = qHTS assay to identify small molecule antagonists of the sonic hedgehog signaling (Shh) pathway (AID 1259369; calls by dose curve; also: nearly all actives have a fitted effect of over 45% in size; also: potency is read from the fitted curve at half-maximal effect)
# How it was run: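 Screening used 3T3Gli1-Luc cells at 2,000 per well, compounds delivered in DMSO, and conditioned medium as agonist stimulus; plates incubated 24hr at 37 C and 5% CO2 before a 30min luciferase step.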
# [8] = qHTS assay to identify small molecule agonists of the androgen receptor (AR) signaling pathway in the presence of an antagonist - cell viability counter screen (AID 1259379); also: nearly all actives have a fitted effect of over 25% in size; also: potency is read from the fitted curve at half-maximal effect
# How it was run: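 In MDA-kb2 cells (human breast carcinoma, MMTV-luciferase), compounds at 15 concentrations plus 3.0uM nilutamide; 16 hr, 37C, 0% CO2; CellTiter-Fluor fluorescence read for viability.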
# [9] = qHTS assay to identify small molecule antagonists of the estrogen receptor beta (ER-beta) signaling pathway - cell viability counter screen (AID 1259382); also: nearly all actives have a fitted effect of over 55% in size; also: potency is read from the fitted curve at half-maximal effect
# How it was run: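 Tox21 10K library tested in qHTS format on ER-beta-bla HEK293T cells stimulated with 1nM E2; 16 hr treatment at 37C. Same-well CellTiter-Glo luminescence served as the cell viability measure.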
# [10] = qHTS assay to identify small molecule antagonists of the androgen receptor (AR) signaling pathway using the MDA cell line in the presence of 0.5 nM R1881 - cell viability counter screen (AID 1259242); also: nearly all actives have a fitted effect of over 45% in size
# How it was run: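 Fluorescence from CellTiter-Fluor, which reports protease activity of live cells, was read 30 min after reagent addition to MDA-kb2 cells that had been incubated 16 hr with compound and 0.5 nM R1881.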
# [11] = qHTS assay to identify small molecule agonists of the estrogen receptor beta (ER-beta) signaling pathway - cell viability counter screen (AID 1259380); also: nearly all actives have a fitted effect of over 30% in size; also: potency is read from the fitted curve at half-maximal effect
# How it was run: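 Viability of ER-beta-UAS-bla HEK293T cells was determined by CellTiter-Glo luminescence following 16 hr treatment with test compounds at 37C.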
# [12] = qHTS assay to identify small molecule agonists or antagonists of the thyroid stimulating hormone receptor (TSHR) signaling pathway - wild type cell line counter screen (AID 1259384; calls by dose curve)
# How it was run: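 Wild-type HEK293 cells were plated 18 h at 37 C/5% CO2, pin-dosed with compound plus Ro20-1724 medium, held 30 min at room temperature, then given cAMP-d2 and anti-cAMP-cryptate; fluorescence was read after 1 h. Fifteen concentrations, triplicate.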
# [13] = biological target: Thyrotropin receptor (Homo sapiens) (UniProt P16473); assay: qHTS assay to identify small molecule antagonists of the thyroid stimulating hormone receptor (TSHR) signaling pathway (AID 1259385; calls by dose curve; also: nearly all actives have a fitted effect of over 20% in size; also: potency is read from the fitted curve at half-maximal effect)
# Thyrotropin receptor (Homo sapiens), sequence (P16473 whole entry, looked up): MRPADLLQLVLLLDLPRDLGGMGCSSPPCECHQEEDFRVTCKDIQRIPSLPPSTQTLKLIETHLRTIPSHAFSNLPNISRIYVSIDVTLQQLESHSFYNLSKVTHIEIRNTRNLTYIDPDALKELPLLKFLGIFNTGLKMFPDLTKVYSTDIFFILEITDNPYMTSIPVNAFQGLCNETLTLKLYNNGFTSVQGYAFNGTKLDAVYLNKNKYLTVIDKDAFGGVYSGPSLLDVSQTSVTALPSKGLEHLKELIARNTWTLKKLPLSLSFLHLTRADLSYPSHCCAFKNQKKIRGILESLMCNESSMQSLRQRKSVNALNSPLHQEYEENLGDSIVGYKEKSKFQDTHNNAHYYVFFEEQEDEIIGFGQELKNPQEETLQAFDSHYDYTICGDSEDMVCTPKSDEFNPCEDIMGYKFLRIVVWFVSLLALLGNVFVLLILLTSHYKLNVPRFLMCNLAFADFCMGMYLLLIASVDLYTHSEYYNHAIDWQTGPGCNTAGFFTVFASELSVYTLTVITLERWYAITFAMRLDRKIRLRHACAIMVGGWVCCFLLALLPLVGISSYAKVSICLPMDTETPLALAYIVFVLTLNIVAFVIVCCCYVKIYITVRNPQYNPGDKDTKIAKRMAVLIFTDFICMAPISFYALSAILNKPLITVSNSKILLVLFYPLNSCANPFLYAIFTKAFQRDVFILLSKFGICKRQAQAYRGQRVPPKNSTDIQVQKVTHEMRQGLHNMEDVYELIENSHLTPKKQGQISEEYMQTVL
# How it was run: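 TSHR-HEK293 cells were plated and held 18 h at 37C/5% CO2, then given compound plus Ro20-1724 and stimulated with TSH at 1.5 ng/mL final. After 30 min at room temperature, cAMP was detected with cAMP-d2/anti-cAMP-cryptate (1 h) by fluorescence.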
# [14] = biological target: Estrogen receptor (Homo sapiens) (UniProt P03372); assay: qHTS assay to identify small molecule antagonists of the estrogen receptor alpha (ER-alpha) signaling pathway using the BG1 cell line in the presence of 0.1 nM 17-beta-estradiol (AID 1259244); also: nearly all actives have a fitted effect of over 50% in size
# Estrogen receptor (Homo sapiens), sequence (P03372 whole entry, looked up): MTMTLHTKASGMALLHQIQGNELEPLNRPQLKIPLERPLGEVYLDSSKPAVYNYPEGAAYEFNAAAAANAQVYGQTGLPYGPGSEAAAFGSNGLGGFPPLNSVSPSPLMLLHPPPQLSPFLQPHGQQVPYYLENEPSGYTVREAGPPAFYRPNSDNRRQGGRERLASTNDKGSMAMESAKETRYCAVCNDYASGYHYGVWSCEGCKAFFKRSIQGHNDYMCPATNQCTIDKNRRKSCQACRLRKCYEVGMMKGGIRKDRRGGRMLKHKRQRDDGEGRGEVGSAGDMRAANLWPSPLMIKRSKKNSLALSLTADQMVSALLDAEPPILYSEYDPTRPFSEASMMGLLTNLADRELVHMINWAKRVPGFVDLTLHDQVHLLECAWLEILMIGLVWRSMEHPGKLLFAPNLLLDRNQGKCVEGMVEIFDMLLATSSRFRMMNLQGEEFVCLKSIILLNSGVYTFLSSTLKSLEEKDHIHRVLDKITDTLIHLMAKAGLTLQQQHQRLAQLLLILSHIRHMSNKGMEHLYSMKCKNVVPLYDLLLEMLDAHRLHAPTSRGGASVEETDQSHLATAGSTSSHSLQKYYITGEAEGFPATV
# How it was run: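 Quantitative high-throughput screen in VM7Luc4E2 cells: compound plus 0.1 nM E2 (final), 22 h, 37C, 5% CO2; ONE-Glo added, 30 min room temperature, luminescence measured.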
# [15] = biological target: Estrogen receptor (Homo sapiens) (UniProt P03372); assay: qHTS assay to identify small molecule agonists of the estrogen receptor alpha (ER-alpha) signaling pathway in the presence of an antagonist (AID 1259383; calls by dose curve; also: top concentration of the series differs between compounds; nearly all actives have a fitted effect of over 15% in size)
# How it was run: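 In VM7Luc4E2 cells, 4,000 per well, compounds at 15 concentrations were co-incubated 22hr at 37C with 10.0nM final ICI-182,780. Luminescence from the stably transfected 4×ERE-luciferase reporter was recorded 30min after ONE-Glo addition.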
# [16] = biological target: Estrogen receptor beta (Homo sapiens) (UniProt Q92731); assay: qHTS assay to identify small molecule agonists of the estrogen receptor beta (ER-beta) signaling pathway (AID 1259377; active = well fitted activation curve with a large enough effect in the signal ratio in the repeat runs, not every such curve was filed as active; the % refers to the signal ratio)
# Estrogen receptor beta (Homo sapiens), sequence (Q92731 whole entry, looked up): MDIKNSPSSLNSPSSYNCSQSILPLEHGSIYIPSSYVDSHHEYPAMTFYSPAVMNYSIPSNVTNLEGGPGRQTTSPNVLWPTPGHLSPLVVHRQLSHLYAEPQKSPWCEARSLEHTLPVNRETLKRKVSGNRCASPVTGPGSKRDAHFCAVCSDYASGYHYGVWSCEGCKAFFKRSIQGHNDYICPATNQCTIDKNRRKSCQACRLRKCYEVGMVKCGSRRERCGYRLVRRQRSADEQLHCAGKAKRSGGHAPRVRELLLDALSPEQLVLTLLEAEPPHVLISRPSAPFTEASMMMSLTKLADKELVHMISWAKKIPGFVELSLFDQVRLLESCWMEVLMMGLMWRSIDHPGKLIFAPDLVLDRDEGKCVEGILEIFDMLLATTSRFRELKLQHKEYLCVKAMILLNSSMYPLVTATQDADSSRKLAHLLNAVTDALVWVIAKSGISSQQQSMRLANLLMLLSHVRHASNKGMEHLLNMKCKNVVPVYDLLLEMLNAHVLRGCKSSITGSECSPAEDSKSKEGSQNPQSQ
# How it was run: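 Measured by fluorescence intensity from a B/G FRET beta-lactamase substrate (2 h, room temperature) in ER-beta-UAS-bla HEK293T cells treated with DMSO-dissolved compounds for 16 hr at 37C and 5% CO2.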
# [17] = biological target: Estrogen receptor beta (Homo sapiens) (UniProt Q92731); assay: qHTS assay to identify small molecule antagonists of the estrogen receptor beta (ER-beta) signaling pathway (AID 1259378; active = well fitted inhibition curve with a large enough effect in the signal ratio in the repeat runs, not every such curve was filed as active; the % refers to the signal ratio)
# How it was run: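 ER-beta-UAS-bla HEK293T (GripTite) cells in 2% charcoal-stripped FBS medium were preincubated 6 hr at 37C, dosed with compound, then stimulated with 1 nM E2 (final) for 16 hr; beta-lactamase reporter read by B/G FRET fluorescence after 2 hr substrate loading.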
# [18] = biological target: Androgen receptor (Homo sapiens) (UniProt P10275); assay: qHTS assay to identify small molecule antagonists of the androgen receptor (AR) signaling pathway using the MDA cell line in the presence of 0.5 nM R1881 (AID 1259243); also: potency is read from the fitted curve at half-maximal effect; nearly all actives have a fitted effect of over 50% in size
# Androgen receptor (Homo sapiens), sequence (P10275 whole entry, looked up): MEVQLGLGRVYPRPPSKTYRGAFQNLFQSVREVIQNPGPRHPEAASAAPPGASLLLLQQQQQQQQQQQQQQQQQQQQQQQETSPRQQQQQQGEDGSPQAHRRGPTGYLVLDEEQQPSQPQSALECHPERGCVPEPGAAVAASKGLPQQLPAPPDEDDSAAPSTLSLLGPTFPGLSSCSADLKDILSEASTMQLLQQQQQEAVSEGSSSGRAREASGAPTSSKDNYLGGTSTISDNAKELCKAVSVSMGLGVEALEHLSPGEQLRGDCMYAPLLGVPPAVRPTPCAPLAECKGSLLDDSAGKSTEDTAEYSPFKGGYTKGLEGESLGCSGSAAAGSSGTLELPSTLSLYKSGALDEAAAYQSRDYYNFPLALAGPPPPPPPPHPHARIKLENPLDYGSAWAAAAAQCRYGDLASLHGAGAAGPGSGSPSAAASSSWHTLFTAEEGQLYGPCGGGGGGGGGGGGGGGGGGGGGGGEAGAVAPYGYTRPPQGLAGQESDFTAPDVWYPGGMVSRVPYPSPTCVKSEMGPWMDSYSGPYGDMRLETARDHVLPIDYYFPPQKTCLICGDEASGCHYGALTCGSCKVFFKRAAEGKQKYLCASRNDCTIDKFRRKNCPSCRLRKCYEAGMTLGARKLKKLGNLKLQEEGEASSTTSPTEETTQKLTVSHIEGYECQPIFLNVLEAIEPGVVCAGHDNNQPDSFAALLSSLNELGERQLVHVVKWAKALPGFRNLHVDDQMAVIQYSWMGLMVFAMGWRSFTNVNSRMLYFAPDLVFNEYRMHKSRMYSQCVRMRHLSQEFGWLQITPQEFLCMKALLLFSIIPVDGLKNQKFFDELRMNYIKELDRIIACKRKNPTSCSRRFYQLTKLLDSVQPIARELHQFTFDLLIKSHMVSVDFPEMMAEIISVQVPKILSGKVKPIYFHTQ
# How it was run: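 Inhibition of R1881 (0.5 nM final) induced reporter signal was measured in human MDA-kb2 cells; note the MMTV promoter also responds to GR. Exposure lasted 16 hr at 37C.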
# [19] = qHTS assay to identify small molecule phospholipidosis (PLD) inducers (AID 1259344; active = well fitted curve in the direction sought with a large enough effect; an effect the other way counts as inactive or inconclusive)
# How it was run: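 HepG2 cells grown on collagen I take up LipidTOX Red while exposed to compound for 24 h; after fixation they are imaged at 20x and pit metrics are extracted.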
# [20] = biological target: Androgen receptor (Homo sapiens) (UniProt P10275); assay: qHTS assay to identify small molecule agonists of the androgen receptor (AR) signaling pathway in the presence of an antagonist (AID 1259381; calls by dose curve; also: nearly all actives have a fitted effect of over 15% in size)
# How it was run: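 Here, 15-concentration compound series were pin-transferred onto MDA-kb2 MMTV-luciferase cells already dosed with nilutamide (3.0uM final). After 16hr at 37C, ONE-Glo was added and luminescence read 30min later at room temperature.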
Structure (SMILES),Potency [1],Potency [2],Potency [3],Potency [4],Potency [5],Potency [6],Potency [7],Potency [8],Potency [9],Potency [10],Potency [11],Potency [12],Potency [13],Potency [14],Potency [15],Potency [16],Potency [17],Potency [18],outcome [19],Potency [20]
O=S(=O)(NS(=O)(=O)C(F)(F)F)C(F)(F)F,inactive,inactive,inactive,inactive,inactive,inactive,2.43 µM (active),19.3 µM (active),inactive,–,–,–,–,–,–,–,–,–,–,–
Nc1c(Cl)c(Cl)c(Cl)c(Cl)c1Cl,–,inactive,inactive,–,inactive,inactive,inactive,inactive,inactive,inactive,inactive,inactive,inactive,–,–,–,–,–,–,–
O.O.O.O=C([O-])[C@H]([O-])[C@@H]([O-])C(=O)[O-].O=C([O-])[C@H]([O-])[C@@H]([O-])C(=O)[O-].[K+].[K+].[Sb+3].[Sb+3],48.8 µM (active),–,inactive,inactive,inactive,inactive,–,17.3 µM (active),inactive,–,inactive,–,–,inactive,inactive,–,–,–,–,–
CN1[C@@H]2CC[C@H]1CC(O)C2 (stereo not given in full),inactive,–,–,inactive,inactive,inactive,inactive,inactive,inactive,inactive,inactive,–,–,–,inactive,inactive,inactive,–,–,–
COc1ccc(Cc2nccc3cc(OC)c(OC)cc23)cc1OC,inactive,inactive,inactive,–,inactive,inactive,1.88 µM (active),18.8 µM (active),inactive,–,inactive,inactive,inactive,–,–,inactive,inactive,6.68 µM (active),inactive,inactive
CC(=O)[O-].CC(=O)[O-].[Co+2],inactive,–,inactive,–,–,54.5 µM (active),inactive,inactive,inactive,inactive,inactive,–,–,–,–,–,–,–,–,–
NC1CCC(CC2CCC(N)CC2)CC1 (stereo not given),–,inactive,inactive,–,–,inactive,–,60.1 µM (active),inactive,–,inactive,–,–,inactive,inactive,–,–,–,–,–
CCN1CCC2(CC1)COc1cc3c(cc12)N(C(=O)c1ccc(-c2ccc(-c4nnc(C)o4)cc2C)cc1)CC3,–,–,inactive,–,63.3 µM (active),inactive,2 µM (active),63.3 µM (active),11.2 µM (active),–,6.33 µM (active),inactive,63.3 µM (active),–,–,–,–,–,–,inactive
COP(=O)(OC)Oc1ccc([N+](=O)[O-])cc1,–,inactive,–,inactive,inactive,inactive,inactive,–,inactive,inactive,inactive,inactive,inactive,inactive,–,inactive,inactive,–,–,–
COC(=O)c1ccccc1S(=O)(=O)NC(=O)Nc1nc(C)nc(OC)n1,inactive,–,–,inactive,inactive,inactive,inactive,inactive,inactive,inactive,inactive,inactive,inactive,–,–,inactive,inactive,–,–,–
